Reference: the supplement of paper PMC13380429

How the values were obtained:
[1] = test system: Vero E6 infected with SARS-CoV-2; test: morphology score (similarity to uninfected cells); higher = more like uninfected cells; details: 24 h
[2] = test system: Vero E6 infected with SARS-CoV-2; test: SARS-CoV-2 infection rate relative to infected DMSO; higher = more infection, active = 60 or less; details: 24 h

| Structure (SMILES) | morphology score [1] | SARS-CoV-2 infection rate [2] |
| --- | --- | --- |
| COc1ccc(-c2ccc3c(N4CCOC[C@@H]4C)nc(N4CCOC[C@@H]4C)nc3n2)cc1CO (0.833333 µM) | -0.0692 | 105% (inactive) |
| C=CC(=O)Nc1ccc2ncnc(Nc3cccc(Br)c3)c2c1 (0.833333 µM) | 0.0618 | 90% (inactive) |
| O=C1c2cccc3c2[C@H](CCC3)CN1[C@@H]1CN2CCC1CC2 [palonosetron] (10 µM) | 0.324 | 91.5% (inactive) |
| COc1cc(/C=C/C(N)=O)cc(OC)c1OC [cintriamide] (10 µM) | -0.0883 | 110% (inactive) |
| C1CCC(C(CC2CCCCN2)C2CCCCC2)CC1 (stereo not drawn) [perhexiline] (0.833333 µM) | -0.219 | 114% (inactive) |
| CC(C)(Sc1ccc(CCN(CCCCC2CCCCC2)C(=O)NC2CCCCC2)cc1)C(=O)O (10 µM) | 0.13 | 117% (inactive) |
| COC(=O)C1=C(C)NC(C)=C(C(=O)OC2CCCN(Cc3ccccc3)C2)C1c1cccc([N+](=O)[O-])c1 (stereo not drawn) [benidipine] (10 µM) | 0.0303 | 102% (inactive) |
| CCn1nc(C(=O)O)c(=O)c2cc3c(cc21)OCO3 [cinoxacin] (10 µM) | -0.0392 | 104% (inactive) |
| Nc1nc2[nH]cc(CCc3ccc(C(=O)N[C@@H](CCC(=O)O)C(=O)O)cc3)c2c(=O)[nH]1 [pemetrexed] (10 µM) | -0.15 | 121% (inactive) |
| Nc1ncnc2c1ncn2[C@@H]1O[C@H](CO)C[C@H]1O [cordycepin] (10 µM) | -0.1 | 112% (inactive) |
| Cc1noc(NS(=O)(=O)c2cccc3c(N(C)C)cccc23)c1C (10 µM) | 0.115 | 95.5% (inactive) |
| Cc1ccc(NC(=O)c2ccc(CN3CCN(C)CC3)cc2)cc1Nc1nc(-c2cccnc2)cs1 [masitinib] (10 µM) | 0.757 | 43% (active) |
| O=[N+]([O-])c1cc([N+](=O)[O-])c(/C=C/c2ccc(Cl)c(Cl)c2)cc1/C=C/c1ccc(Cl)c(Cl)c1 (10 µM) | 0.192 | 97.5% (inactive) |
| COc1ccc2nc3c(c(N)c2c1)CCCC3 [7-methoxytacrine] (10 µM) | 0.597 | 64.5% (inactive) |
| CCNC(C)CN1CCc2c(c(=O)oc3ccccc23)C1 (stereo not drawn) (10 µM) | 0.209 | 98% (inactive) |
| NC(=O)c1ccccc1O [salicylamide] (10 µM) | -0.114 | 102% (inactive) |
| CCN(CC)CCOC(=O)C(c1ccccc1)C1CCCCC1 (stereo not drawn) [drofenine] (10 µM) | 0.275 | 99.5% (inactive) |
| CCCCC/N=c1\ccn(Cc2ccccc2)c2ccccc12 (10 µM) | 0.0295 | 108% (inactive) |
| CCN1CCN(c2ccc(Nc3cc(N(C)C(=O)Nc4c(Cl)c(OC)cc(OC)c4Cl)ncn3)cc2)CC1 (0.833333 µM) | -0.0528 | 117% (inactive) |
| CC(C)NC[C@@H](O)COc1ccccc1-n1cccc1 (racemic) [isamoltane] (10 µM) | -0.204 | 114% (inactive) |

| Structure (SMILES) | morphology score [1] | SARS-CoV-2 infection rate [2] |
| --- | --- | --- |
| COC(=O)C1=C(C)NC(C)=C(C(=O)OCCN2CCN(C(c3ccccc3)c3ccccc3)CC2)C1c1cccc([N+](=O)[O-])c1 (stereo not drawn) [manidipine] (10 µM) | 0.247 | 91% (inactive) |
| CCCN[C@H]1CCc2nc(N)sc2C1 [pramipexole] (10 µM) | 0.032 | 120% (inactive) |
| COc1ccc(Nc2ncnc3ccc(OC)cc23)cc1 (10 µM) | -0.228 | 122% (inactive) |
| C=CCNC1=C2C[C@@H](C)C[C@H](OC)[C@H](O)[C@@H](C)/C=C(\C)[C@H](OC(N)=O)[C@@H](OC)/C=C\C=C(/C)C(=O)NC(=CC1=O)C2=O [tanespimycin] (10 µM) | -0.0472 | 114% (inactive) |
| C=C(C)[C@@H]1CC[C@]2(C(=O)O)CC[C@]3(C)[C@H](CC[C@@H]4[C@@]5(C)CC[C@H](OC(=O)CC(C)(C)C(=O)O)C(C)(C)[C@@H]5CC[C@]43C)[C@@H]12 [bevirimat-dimeglumine] (10 µM) | -0.0115 | 113% (inactive) |
| O=C1Nc2ccc(Cl)c3c2C1(CCCCN1CC=C(c2ccc(Cl)cc2)CC1)CCC3 (stereo not drawn) (0.833333 µM) | 0.0484 | 106% (inactive) |
| CCCCCCCCCCCCCCCC(=O)OC(CC(=O)[O-])C[N+](C)(C)C (stereo not drawn) [palmitoylcarnitine] (0.833333 µM) | -0.0181 | 106% (inactive) |
| COc1cc2c(cc1OC)-c1cc3nc4ccccc4nc3n1C(C)(C)C2 (10 µM) | 0.134 | 91% (inactive) |
| CN1CCN(c2nc3ccccc3nc2Cl)CC1 (10 µM) | 0.162 | 102% (inactive) |
| NS(=O)(=O)NCCNc1nonc1/C(=N/O)Nc1ccc(F)c(Br)c1 (10 µM) | 0.162 | 112% (inactive) |
| CCc1nc(C(N)=O)c(Nc2ccc(N3CCC(N4CCN(C)CC4)CC3)c(OC)c2)nc1NC1CCOCC1 [gilteritinib] (0.833333 µM) | 0.272 | 91.5% (inactive) |
| C[C@H]1CCc2c(cc(Br)c(F)c2Br)N1C=O (10 µM) | 0.0995 | 94.5% (inactive) |
| CN(C)CCOC(C)(c1ccccc1)c1ccccn1 (stereo not drawn) [doxylamine] (10 µM) | 0.112 | 96% (inactive) |
| Cc1cc2c(s1)Nc1ccccc1N=C2N1CCN(C)CC1 [olanzapine] (10 µM) | -0.0599 | 108% (inactive) |
| O=C1C[C@@H](c2ccc(O)cc2)Oc2cc(O)cc(O)c21 [naringenin] (10 µM) | 0.0218 | 98.5% (inactive) |
| Cc1cc(=O)n(-c2ccccc2)[nH]1 [N-demethylantipyrine] (10 µM) | 0.121 | 101% (inactive) |
| CNC(=O)c1ccc2cc([C@@]3(O)CCn4cncc43)ccc2c1 [orteronel] (10 µM) | 0.0827 | 106% (inactive) |
| Cc1ccc(S(=O)(=O)n2c(N)nc3ccccc32)cc1 (10 µM) | -0.0202 | 108% (inactive) |
| Nc1ccc(S(=O)(=O)Nc2cnc3ccccc3n2)cc1 [sulfaquinoxaline] (10 µM) | 0.114 | 104% (inactive) |
| NNCCc1ccccc1 [phenelzine] (10 µM) | 0.113 | 102% (inactive) |

| Structure (SMILES) | morphology score [1] | SARS-CoV-2 infection rate [2] |
| --- | --- | --- |
| Cc1cccc(C)c1NC(=O)C1CCCCN1C (stereo not drawn) [mepivacaine] (10 µM) | 0.171 | 97.5% (inactive) |
| COc1ccc2c(Oc3ccc(NC(=O)c4c(C)n(CC(C)(C)O)n(-c5ccccc5)c4=O)nc3)ccnc2c1 (10 µM) | 0.316 | 98% (inactive) |
| CN(C)CCN(Cc1ccccc1)c1ccccn1 [tripelennamine] (10 µM) | -0.0386 | 110% (inactive) |
| CN1CCN(CCCN2c3ccccc3Sc3ccc(S(=O)(=O)N(C)C)cc32)CC1 [thioproperazine] (10 µM) | 0.251 | 102% (inactive) |
| CO[C@H]1/C=C/O[C@@]2(C)Oc3c(C)c(O)c4c(O)c(c(/C=N/N=C/N5CCCCC5)c(O)c4c3C2=O)NC(=O)/C(C)=C\C=C\[C@H](C)[C@H](O)[C@@H](C)[C@@H](O)[C@@H](C)[C@H](OC(C)=O)[C@@H]1C (10 µM) | 0.053 | 108% (inactive) |
| C=CC[N@@+]12CC[C@@]34c5ccccc5N5/C=C6/[C@H]7C[C@H]8[C@@]9(CC[N@@+]8(CC=C)C/C7=C/CO)c7ccccc7N(/C=C(/[C@@H](C[C@@H]31)/C(=C\CO)C2)[C@H]54)[C@@H]69 [alcuronium] (10 µM) | -0.108 | 114% (inactive) |
| N#CC1(c2ccc(NC(=O)c3cccnc3NCc3ccncc3)cc2)CCCC1 [apatinib] (10 µM) | 0.31 | 107% (inactive) |
| CCCc1cc(=O)[nH]c(=S)[nH]1 [propylthiouracil] (10 µM) | 0.00376 | 104% (inactive) |
| COc1cc(Br)c(S(=O)(=O)Nc2ccc(C(F)(F)F)c(O[C@@H]3CCN(C)C3)c2)cc1OC (10 µM) | 0.024 | 104% (inactive) |
| Cc1cc(/C=C/C#N)cc(C)c1Nc1ccnc(Nc2ccc(C#N)cc2)n1 [rilpivirine] (0.833333 µM) | 0.136 | 111% (inactive) |
| COc1ccc(S(=O)(=O)N(C(C)=O)c2ccccc2/C=C/c2cc[n+]([O-])cc2)cc1 (10 µM) | -0.108 | 93.5% (inactive) |
| COc1ccc(C2(CNC(=O)c3ccc(NC(=O)c4ccco4)cc3)CCOCC2)cc1 (0.833333 µM) | 0.269 | 93% (inactive) |
| O=C(COc1ccc(Cl)cc1)N1CCN(Cc2ccc3c(c2)OCO3)CC1 [fipexide] (10 µM) | -0.165 | 112% (inactive) |
| O=C(/C=C/c1c(C(=O)O)[nH]c2cc(Cl)cc(Cl)c12)Nc1ccccc1 [gavestinel] (10 µM) | 0.121 | 108% (inactive) |
| CC(C)(C#N)c1ccc(N2C(=O)OCc3cnc4ccc(-c5cnc6ccccc6c5)cc4c32)cc1 (10 µM) | 0.22 | 104% (inactive) |
| CSCC[C@H](NC(=O)[C@H](CC(C)C)NC(=O)CNC(=O)[C@H](Cc1ccccc1)NC(=O)[C@H](Cc1ccccc1)NC(=O)[C@H](CCC(N)=O)NC(=O)[C@H](CCC(N)=O)NC(=O)[C@@H]1CCCN1C(=O)[C@H](CCCCN)NC(=O)[C@@H]1CCCN1C(=O)[C@@H](N)CCCN=C(N)N)C(N)=O [substance-P] (10 µM) | -0.0435 | 114% (inactive) |
| O=C(Nc1ccccc1)N1CCC(Cc2cnc3ccccc3c2)CC1 (10 µM) | -0.147 | 104% (inactive) |
| CNCc1ccc(C)c(NC(=O)c2ccc(Nc3nc(-c4ccccc4)c4ccccc4n3)cc2)c1 (0.833333 µM) | 0.213 | 98% (inactive) |
| NC(=O)N1CCC(CC(=O)N2CCC([C@H]3c4ncc(Br)cc4CCc4cc(Cl)cc(Br)c43)CC2)CC1 [lonafarnib] (10 µM) | 0.736 | 43.5% (active) |
